ChEMBL document CHEMBL3988442, “University of Dundee, Small-Polar-MMV Screening Library” (2021)
For some assays here: Potency and affinity values are given separately.

Legend:
Set-up in all cases: scale not given: direction of the effect not stated beside the values
[1] = molecular target: Protein translocase subunit SecA (Escherichia coli (strain K12)) (UniProt P10408); assay: Assay to Identify E. coli SecA ATPase Inhibitors; format: functional; details: 30 µM
[2] = molecular target: T1, Ubiquitin-activating enzyme e1, putative (Leishmania donovani (strain BPK282A1)) (UniProt E9BSI1); assay: Leishmania donovani Ubiquitin Activating Enzyme (LdE1); format: functional; details: 30 µM
T1 sequence (whole entry): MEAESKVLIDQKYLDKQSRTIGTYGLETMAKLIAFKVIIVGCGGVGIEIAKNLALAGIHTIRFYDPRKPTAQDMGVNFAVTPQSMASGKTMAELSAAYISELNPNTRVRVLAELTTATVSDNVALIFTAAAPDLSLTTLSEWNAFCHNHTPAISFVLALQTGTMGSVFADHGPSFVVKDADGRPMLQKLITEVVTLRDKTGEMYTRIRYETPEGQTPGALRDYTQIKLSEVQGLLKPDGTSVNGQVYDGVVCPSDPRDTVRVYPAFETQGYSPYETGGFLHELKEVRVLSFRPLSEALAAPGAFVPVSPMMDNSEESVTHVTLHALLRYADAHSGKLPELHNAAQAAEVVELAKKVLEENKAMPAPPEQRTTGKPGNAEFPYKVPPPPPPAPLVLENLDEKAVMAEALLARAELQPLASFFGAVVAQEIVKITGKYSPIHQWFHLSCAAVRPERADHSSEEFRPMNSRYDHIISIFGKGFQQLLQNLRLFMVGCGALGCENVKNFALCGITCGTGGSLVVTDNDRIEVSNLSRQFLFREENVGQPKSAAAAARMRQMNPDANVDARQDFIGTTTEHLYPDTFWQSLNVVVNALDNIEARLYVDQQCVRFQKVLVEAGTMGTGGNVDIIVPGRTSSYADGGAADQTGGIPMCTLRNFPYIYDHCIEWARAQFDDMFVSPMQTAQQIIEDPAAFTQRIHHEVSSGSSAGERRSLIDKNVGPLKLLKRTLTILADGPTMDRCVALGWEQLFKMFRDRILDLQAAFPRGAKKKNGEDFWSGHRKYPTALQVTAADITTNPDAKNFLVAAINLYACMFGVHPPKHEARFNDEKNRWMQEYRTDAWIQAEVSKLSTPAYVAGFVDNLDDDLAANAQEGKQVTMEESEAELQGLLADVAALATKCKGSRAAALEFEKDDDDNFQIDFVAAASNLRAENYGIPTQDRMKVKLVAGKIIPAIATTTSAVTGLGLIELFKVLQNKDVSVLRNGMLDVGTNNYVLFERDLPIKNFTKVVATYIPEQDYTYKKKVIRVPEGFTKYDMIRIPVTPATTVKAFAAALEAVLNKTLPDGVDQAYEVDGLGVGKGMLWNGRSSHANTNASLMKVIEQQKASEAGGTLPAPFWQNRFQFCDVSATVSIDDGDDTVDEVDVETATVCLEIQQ

[3] = molecular target: AMP-activated protein kinase, AMPK (Homo sapiens) (UniProt P54646+O43741+P54619+Q9UGJ0+Q9Y478+Q13131+Q9UGI9); assay: AMP-dependent Kinase enzyme assay. An in vitro enzyme assay that detects ADP turnover that is directly proportional to AMPK activity. This uses naive AMPK that is activated during the assay with MK-8722; format: functional; details: 30 µM
[4] = molecular target: Sialic acid-binding Ig-like lectin 9 (Homo sapiens) (UniProt Q9Y336); assay: Hs-Siglec9 ALPHAscreen SOP 20170721; details: 10 µM
Chain of Sialic acid-binding Ig-like lectin 9 (Homo sapiens) (Q9Y336 whole entry): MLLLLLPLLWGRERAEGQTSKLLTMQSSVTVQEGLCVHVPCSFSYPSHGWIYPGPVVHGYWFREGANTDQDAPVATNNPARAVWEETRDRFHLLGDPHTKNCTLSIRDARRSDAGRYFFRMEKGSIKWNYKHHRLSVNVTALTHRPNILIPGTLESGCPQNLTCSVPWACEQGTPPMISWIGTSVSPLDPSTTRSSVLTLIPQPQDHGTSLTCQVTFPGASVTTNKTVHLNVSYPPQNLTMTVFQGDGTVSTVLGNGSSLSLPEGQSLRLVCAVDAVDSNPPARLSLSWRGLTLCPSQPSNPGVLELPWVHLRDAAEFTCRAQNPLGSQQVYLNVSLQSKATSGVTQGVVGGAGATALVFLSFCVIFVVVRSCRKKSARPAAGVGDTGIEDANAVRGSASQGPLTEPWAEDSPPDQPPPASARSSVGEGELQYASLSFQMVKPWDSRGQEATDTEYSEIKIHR

Trypanosoma cruzi = assay: Trypanosoma cruzi phosphomannomutase and mannose-1-phosphate guanylyltransferase assay; format: functional; details: 10 µM
[5] = molecular target: T2, Arginase-2, mitochondrial (Homo sapiens) (UniProt P78540); assay: in vitro enzyme assay to detect the production of urea directly proportional to the activity of Arginase II; format: functional; details: 33.3 µM; further: in the data most compounds retested in dose-response had high values
T2 sequence (whole entry): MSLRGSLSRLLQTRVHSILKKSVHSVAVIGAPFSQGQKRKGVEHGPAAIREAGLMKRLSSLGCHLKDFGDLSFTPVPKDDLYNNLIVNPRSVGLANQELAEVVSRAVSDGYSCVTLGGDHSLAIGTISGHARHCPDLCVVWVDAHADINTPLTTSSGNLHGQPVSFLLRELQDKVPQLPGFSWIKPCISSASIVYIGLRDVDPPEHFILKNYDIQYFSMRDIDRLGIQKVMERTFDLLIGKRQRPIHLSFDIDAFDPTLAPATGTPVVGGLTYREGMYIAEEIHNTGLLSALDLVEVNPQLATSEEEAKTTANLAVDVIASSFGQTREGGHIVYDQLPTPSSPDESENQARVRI

[6] = molecular target: T3, Proteasome subunit beta (Trypanosoma cruzi) (UniProt O96673); assay: Trypanosoma cruzi proteasome chymotrypsin-like activity (TcProtChymo) assay.; further: in the data most compounds retested in dose-response had high values; format: functional; details: 9.37 µM
T3 sequence (whole entry): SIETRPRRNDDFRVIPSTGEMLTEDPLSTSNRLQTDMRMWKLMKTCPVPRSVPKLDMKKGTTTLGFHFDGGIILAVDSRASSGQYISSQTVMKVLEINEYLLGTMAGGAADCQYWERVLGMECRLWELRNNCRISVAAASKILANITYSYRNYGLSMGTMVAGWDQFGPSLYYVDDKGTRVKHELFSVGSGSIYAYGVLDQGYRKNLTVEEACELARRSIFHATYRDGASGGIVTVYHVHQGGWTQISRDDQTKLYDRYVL

Homo sapiens = species on record: Homo sapiens; assay: To identify inhibition of the IFN signalling (Jak-Stat) pathway via expression of an eGFP reporter gene under the control of an IFN-stimulated response element (ISRE) containing MxA promoter.; format: functional; details: 30 µM
[7] = molecular target: T4, Tyrosyl-tRNA synthetase, putative (Trypanosoma cruzi (strain CL Brener)) (UniProt Q4DSP6); assay: Trypanosoma cruzi tyrosyl tRNA synthetase (TcYRS) _High Tyrosine SOP; format: functional; details: 30 µM; further: in the data most compounds retested in dose-response had high values
T4 sequence (whole entry): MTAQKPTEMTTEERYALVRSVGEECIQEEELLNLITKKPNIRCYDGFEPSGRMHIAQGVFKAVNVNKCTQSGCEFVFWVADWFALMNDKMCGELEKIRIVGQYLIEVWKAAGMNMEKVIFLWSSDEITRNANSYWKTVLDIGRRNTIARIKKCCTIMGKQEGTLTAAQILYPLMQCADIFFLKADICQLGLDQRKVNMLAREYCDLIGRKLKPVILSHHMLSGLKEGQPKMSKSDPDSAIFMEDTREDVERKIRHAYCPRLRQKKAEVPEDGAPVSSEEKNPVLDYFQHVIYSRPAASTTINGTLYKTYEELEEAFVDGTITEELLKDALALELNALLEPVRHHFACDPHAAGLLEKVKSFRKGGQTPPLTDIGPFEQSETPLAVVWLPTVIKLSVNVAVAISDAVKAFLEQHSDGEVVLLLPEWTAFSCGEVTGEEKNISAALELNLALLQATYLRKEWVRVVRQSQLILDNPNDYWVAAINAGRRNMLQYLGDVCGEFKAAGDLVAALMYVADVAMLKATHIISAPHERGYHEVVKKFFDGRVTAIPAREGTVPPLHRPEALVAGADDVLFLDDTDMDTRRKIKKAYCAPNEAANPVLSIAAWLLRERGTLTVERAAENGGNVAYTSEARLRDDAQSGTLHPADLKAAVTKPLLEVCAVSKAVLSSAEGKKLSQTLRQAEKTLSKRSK

[8] = molecular target: T4, Tyrosyl-tRNA synthetase, putative (Trypanosoma cruzi (strain CL Brener)); assay: Trypanosoma cruzi tyrosyl tRNA synthetase (TcYRS) SOP; format: functional; details: 30 µM
[9] = molecular target: Chromo domain-containing protein 1 (Saccharomyces cerevisiae (strain ATCC 204508 / S288c) (Baker's yeast)) (UniProt P32657); assay: ScCHD-1 Enzyme Inhibition Assay; format: functional; details: 30 µM; further: in the data most compounds retested in dose-response had high values
Chain of Chromo domain-containing protein 1 (Saccharomyces cerevisiae (strain ATCC 204508 / S288c) (Baker's yeast)) (P32657 whole entry, the tested form may be a part): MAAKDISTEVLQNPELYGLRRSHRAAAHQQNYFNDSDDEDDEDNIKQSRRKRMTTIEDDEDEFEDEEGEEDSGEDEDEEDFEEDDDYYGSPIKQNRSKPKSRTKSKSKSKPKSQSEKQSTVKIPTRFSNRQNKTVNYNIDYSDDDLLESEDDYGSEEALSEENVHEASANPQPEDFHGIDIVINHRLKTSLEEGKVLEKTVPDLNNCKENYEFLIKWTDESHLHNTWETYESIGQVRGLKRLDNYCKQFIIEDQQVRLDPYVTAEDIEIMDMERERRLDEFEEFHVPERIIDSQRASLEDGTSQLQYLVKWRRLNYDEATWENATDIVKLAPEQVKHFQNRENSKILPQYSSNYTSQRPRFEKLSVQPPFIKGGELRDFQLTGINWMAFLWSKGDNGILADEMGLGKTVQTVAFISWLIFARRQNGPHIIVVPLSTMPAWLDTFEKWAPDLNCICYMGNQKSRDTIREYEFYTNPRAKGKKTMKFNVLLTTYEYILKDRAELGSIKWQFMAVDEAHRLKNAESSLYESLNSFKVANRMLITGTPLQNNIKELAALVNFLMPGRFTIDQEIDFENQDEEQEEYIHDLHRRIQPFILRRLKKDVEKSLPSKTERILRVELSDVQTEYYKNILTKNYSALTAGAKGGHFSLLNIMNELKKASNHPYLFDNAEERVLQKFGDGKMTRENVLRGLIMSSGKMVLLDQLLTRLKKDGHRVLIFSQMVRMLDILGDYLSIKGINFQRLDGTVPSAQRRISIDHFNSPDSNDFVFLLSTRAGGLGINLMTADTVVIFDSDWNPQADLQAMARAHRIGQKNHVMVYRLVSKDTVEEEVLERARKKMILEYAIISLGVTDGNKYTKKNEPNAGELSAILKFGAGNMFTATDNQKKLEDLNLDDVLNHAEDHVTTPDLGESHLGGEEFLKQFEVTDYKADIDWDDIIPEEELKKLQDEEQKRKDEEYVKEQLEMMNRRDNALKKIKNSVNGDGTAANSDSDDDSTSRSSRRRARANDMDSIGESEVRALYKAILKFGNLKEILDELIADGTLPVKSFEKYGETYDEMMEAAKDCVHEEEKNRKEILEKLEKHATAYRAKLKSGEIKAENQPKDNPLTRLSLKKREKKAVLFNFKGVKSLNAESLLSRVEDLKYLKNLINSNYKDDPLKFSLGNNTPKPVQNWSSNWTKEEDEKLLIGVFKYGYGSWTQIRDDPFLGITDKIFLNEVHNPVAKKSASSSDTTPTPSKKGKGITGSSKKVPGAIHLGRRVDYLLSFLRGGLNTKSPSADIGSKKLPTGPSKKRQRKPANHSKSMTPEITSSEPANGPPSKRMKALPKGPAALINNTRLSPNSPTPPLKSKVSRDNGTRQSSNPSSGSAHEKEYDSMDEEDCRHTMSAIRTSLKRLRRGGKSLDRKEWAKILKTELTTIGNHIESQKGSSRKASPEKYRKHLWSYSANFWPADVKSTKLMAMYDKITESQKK

Chain of Protein translocase subunit SecA (Escherichia coli (strain K12)) (P10408 whole entry): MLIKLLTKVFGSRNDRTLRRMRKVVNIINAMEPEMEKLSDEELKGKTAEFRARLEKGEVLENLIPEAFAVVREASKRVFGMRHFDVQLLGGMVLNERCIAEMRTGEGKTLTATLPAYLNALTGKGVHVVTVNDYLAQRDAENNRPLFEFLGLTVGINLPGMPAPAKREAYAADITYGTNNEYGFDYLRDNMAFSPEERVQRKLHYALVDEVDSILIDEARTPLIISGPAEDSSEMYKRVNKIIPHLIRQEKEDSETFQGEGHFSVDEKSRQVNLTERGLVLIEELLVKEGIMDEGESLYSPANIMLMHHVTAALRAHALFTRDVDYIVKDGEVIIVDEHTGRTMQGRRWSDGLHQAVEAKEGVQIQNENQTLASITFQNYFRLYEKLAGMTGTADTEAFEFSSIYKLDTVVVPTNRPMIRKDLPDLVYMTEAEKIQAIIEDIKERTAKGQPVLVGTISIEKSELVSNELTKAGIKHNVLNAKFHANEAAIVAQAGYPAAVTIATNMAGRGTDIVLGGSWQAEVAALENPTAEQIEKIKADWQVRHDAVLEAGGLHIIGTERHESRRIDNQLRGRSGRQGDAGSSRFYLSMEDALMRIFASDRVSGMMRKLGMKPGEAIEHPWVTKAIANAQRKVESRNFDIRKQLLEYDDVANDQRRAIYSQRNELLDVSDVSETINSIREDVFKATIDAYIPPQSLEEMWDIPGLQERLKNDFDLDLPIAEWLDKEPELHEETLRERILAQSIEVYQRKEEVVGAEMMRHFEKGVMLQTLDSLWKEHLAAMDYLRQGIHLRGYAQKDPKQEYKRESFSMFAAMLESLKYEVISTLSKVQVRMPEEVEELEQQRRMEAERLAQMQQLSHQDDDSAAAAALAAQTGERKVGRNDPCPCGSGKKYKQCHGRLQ

Compound `COc1cc(CCC(=O)NC2CC2)ccc1OCC(F)(F)F` has a Percent Effect [1] of -2.29%, a Percent Effect [2] of 18.4% and a Percent Effect [3] of -5.56%. It also gave a Percent Effect [4] of -6.41%, a Percent Effect (Trypanosoma cruzi) of -10.4% and a Percent Effect [5] of 2.52%. The Percent Effect [6] was 3.47%, the Percent Effect (Homo sapiens) was 3.66% and the Percent Effect [7] was 4.43%. It also gave a Percent Effect [8] of 16.1% and a Percent Effect [9] of -1.66%.
Compound `CCCc1nc(CN2CCOC(Cn3cncn3)C2)no1` (stereo not given) has a Percent Effect [1] of -1.95%, a Percent Effect [2] of 11.4% and a Percent Effect [3] of -5.09%. The Percent Effect [4] was -4.75%, the Percent Effect (Trypanosoma cruzi) was -1.74% and the Percent Effect [5] was 3.23%. It also gave a Percent Effect [6] of 12.3%, a Percent Effect (Homo sapiens) of 18.7% and a Percent Effect [7] of 3.12%. The Percent Effect [8] was 10.1% and the Percent Effect [9] was -24.9%.
Compound `N#Cc1ccc(F)c(CN2CCCC2Cn2cccn2)c1` (stereo not given) has a Percent Effect [1] of -4.03%, a Percent Effect [2] of -8.11% and a Percent Effect [3] of -4.51%. It also gave a Percent Effect [4] of 13.8%, a Percent Effect (Trypanosoma cruzi) of 1.39% and a Percent Effect [5] of -0.554%. The Percent Effect [6] was -0.359%, the Percent Effect (Homo sapiens) was 4.22% and the Percent Effect [7] was 4.95%. For the same compound, the Percent Effect [8] was 1.22% and the Percent Effect [9] was 4.66%.
With `Cc1ccccc1CNc1nc(O)cc(C2CC(=O)N(C)C2)n1` (stereo not given) the Percent Effect [1] was 3.9%, the Percent Effect [2] was 6.76% and the Percent Effect [3] was 3.36%. It also gave a Percent Effect [4] of -2.99%, a Percent Effect (Trypanosoma cruzi) of -44.5% and a Percent Effect [5] of 4.87%. The Percent Effect [6] was 13.1%, the Percent Effect (Homo sapiens) was 8.17% and the Percent Effect [7] was 2.15%. It also gave a Percent Effect [8] of 9.09% and a Percent Effect [9] of -10.8%.
Compound `CS(=O)(=O)CCSc1cccc(C#N)c1` has a Percent Effect [1] of -3.18%, a Percent Effect [2] of -4.17% and a Percent Effect [3] of -4.21%. It also gave a Percent Effect [4] of -5.6%, a Percent Effect (Trypanosoma cruzi) of -0.291% and a Percent Effect [5] of -0.442%. For the same compound, the Percent Effect [6] was 7.72%, the Percent Effect (Homo sapiens) was 7.41% and the Percent Effect [7] was -1.05%. For the same compound, the Percent Effect [8] was 0% and the Percent Effect [9] was -0.524%.
With `CCCN1CCN(C(=O)c2scnc2C)CC1` the Percent Effect [1] was -7.16%, the Percent Effect [2] was 10.5% and the Percent Effect [3] was 0.673%. For the same compound, the Percent Effect [4] was 9.57%, the Percent Effect (Trypanosoma cruzi) was 2.82% and the Percent Effect [5] was 0%. For the same compound, the Percent Effect [6] was 9.3%, the Percent Effect (Homo sapiens) was -10.2% and the Percent Effect [7] was 1.06%. For the same compound, the Percent Effect [8] was 10.4% and the Percent Effect [9] was -4.16%.
Work on `Cc1cnn(CC2CCCCN2C(=O)c2ccnc(N(C)C)c2)c1` (stereo not given) yielded a Percent Effect [1] of -4.87%, a Percent Effect [2] of 10.4% and a Percent Effect [3] of 2.75%. For the same compound, the Percent Effect [4] was 9.97%, the Percent Effect (Trypanosoma cruzi) was -0.49% and the Percent Effect [5] was 4.42%. For the same compound, the Percent Effect [6] was 13.8%, the Percent Effect (Homo sapiens) was 5.85% and the Percent Effect [7] was 2.86%. For the same compound, the Percent Effect [8] was 9.41% and the Percent Effect [9] was -16.5%.
For `Cc1ncsc1C(=O)Nc1cccc(OCC(F)F)n1`, the Percent Effect [1] was -4.44%, the Percent Effect [2] was 2.63% and the Percent Effect [3] was 10.6%. For the same compound, the Percent Effect [4] was 1.18%, the Percent Effect (Trypanosoma cruzi) was -4.19% and the Percent Effect [5] was -8.28%. For the same compound, the Percent Effect [6] was 22.5%, the Percent Effect (Homo sapiens) was 31.7% and the Percent Effect [7] was 3.19%. The Percent Effect [8] was 7.79% and the Percent Effect [9] was -0.476%.
Compound `O=C(Cc1ccc2c(c1)CCO2)N1CCCCC1Cn1cccn1` (stereo not given) has a Percent Effect [1] of -5.85%, a Percent Effect [2] of 10.5% and a Percent Effect [3] of 0.878%. For the same compound, the Percent Effect [4] was 4.66%, the Percent Effect (Trypanosoma cruzi) was 2.24% and the Percent Effect [5] was -5.92%. The Percent Effect [6] was 7.19%, the Percent Effect (Homo sapiens) was 7.18% and the Percent Effect [7] was 5.32%. For the same compound, the Percent Effect [8] was 7.79% and the Percent Effect [9] was -7.71%.
With `COCCN(Cc1ccc(F)cc1Cl)C(=O)c1ccncc1` the Percent Effect [1] was -1.67%, the Percent Effect [2] was -1.39% and the Percent Effect [3] was -3.11%. For the same compound, the Percent Effect [4] was 0.447%, the Percent Effect (Trypanosoma cruzi) was 0.486% and the Percent Effect [5] was -1.32%. The Percent Effect [6] was 5.09%, the Percent Effect (Homo sapiens) was 0.399% and the Percent Effect [7] was -1.05%. The Percent Effect [8] was 0% and the Percent Effect [9] was -1.32%.
